Rows were chosen to be rich in hits. Some 1.9% of all compounds tested hit in one or more screens of this group.
PGE2 EP2 inh = human EP2 receptor antagonists, primary screen, TR-FRET cAMP, C6 glioma cells. Prostaglandin E2 receptor EP2 subtype (Homo sapiens), P43116. C6 glioma cells expressing human EP2; cells stimulated with saturating PGE2. inhibition, % at 25 µM. 260,000 compounds, 0.52% hits. AID 1422, 2008;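 active = percent inhibition above 40 after rounding to a whole number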;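 also: rat C6 glioma host cells with rolipram phosphodiesterase inhibitor present; the protocol text gives 20 µM as final concentration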
Target sequence (P43116 whole entry, looked up): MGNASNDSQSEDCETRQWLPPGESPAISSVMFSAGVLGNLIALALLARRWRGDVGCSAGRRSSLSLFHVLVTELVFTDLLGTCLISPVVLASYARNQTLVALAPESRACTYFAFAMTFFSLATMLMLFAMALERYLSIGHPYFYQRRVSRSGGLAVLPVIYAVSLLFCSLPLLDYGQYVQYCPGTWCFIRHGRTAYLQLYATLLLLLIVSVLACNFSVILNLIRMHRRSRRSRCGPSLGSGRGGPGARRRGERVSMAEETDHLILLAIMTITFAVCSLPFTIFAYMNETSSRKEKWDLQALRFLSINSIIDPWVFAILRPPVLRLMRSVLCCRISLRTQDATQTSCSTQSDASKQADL
HMGR II inh = inhibitors of E. faecalis class II HMGR, primary screen, biochemical, Enterococcus faecalis; inhibition, % at 10 µM; purified E. faecalis HMGR, NADPH absorbance 340 nm kinetic; AID 1066, 2008; 190,000 compounds, 0.41% hits; HMG-CoA reductase (Enterococcus faecalis, mvaE);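 active = inhibition above a set limit, the median over all tested compounds plus 3 SD, cut at about 9.5% in these data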;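 also: enzyme runs in reverse so mevalonate oxidation gives rising NADPH absorbance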
m-calpain inh = inhibitors of pig calpain II, primary screen, biochemical, fluorogenic peptide substrate, 1536-well | purified calpain II, 30 min | inhibition, % at 16 µM | 220,000 compounds, 0.37% hits | AID 1236, 2008;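 active = inhibition above about 50%, limit read from the data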
EP2 mod = EP2 receptor modulators, cAMP readout, primary screen, cell-based, HTRF cAMP, PGE2 stimulation; 260,000 compounds, 0.83% hits; EP2-expressing cells, cAMP HTRF FRET, PGE2 co-stimulation; AID 940, 2007; induction, % at 25 µM; Prostaglandin E2 receptor EP2 subtype (Homo sapiens), P43116;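 active = compounds whose cAMP rise, as percent of the full-agonist control response, exceeds 60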;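 also: rat C6 glioma line stably carrying human EP2 under a CMV promoter; the protocol text gives 20 µM as final concentration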
Furin inh = human furin inhibitors, primary screen, biochemical, fluorescence intensity | inhibition, % at 20 µM or 30 µM | purified furin, fluorogenic substrate cleavage | P09958 | 220,000 compounds, 0.061% hits | AID 463115, 2010; in the data active = inhibition above about 25%
Each line names hits and unclear results; the compound was inactive in the other large screens.

CCCCc1ccc(NC(=O)C2CCCO2)cc1 (stereo not drawn)	m-calpain inh 52.8
COc1ccc(NC(=O)C(C)Sc2ncnc3sc4c(c23)CCCC4)cc1 (stereo not drawn)	none (no result: HMGR II inh, m-calpain inh, Furin inh)
Cc1ccc(S(=O)(=O)ON2C(=O)c3ccccc3C2=O)c(C)c1	HMGR II inh 17.1
CCNc1sc(C(=O)c2ccc(F)cc2)c(N)c1C#N	none (no result: HMGR II inh, m-calpain inh, Furin inh)
O=C1NN(c2ccccc2)C(=O)/C1=C\c1cccc(OC(=O)c2cccs2)c1	PGE2 EP2 inh 40
Cc1sc(NC(=S)NC(=O)c2cccs2)nc1-c1ccc(C(C)C)cc1	m-calpain inh 62
COC(=O)c1cc(-c2ccc(C(c3c(C)[nH][nH]c3=O)c3c(C)[nH][nH]c3=O)o2)ccc1Cl	PGE2 EP2 inh 40 (no result: HMGR II inh, m-calpain inh, Furin inh)
CCC(=O)Nc1sc2c(c1C#N)CCCCC2	EP2 mod 62.1
c1ccc(CNc2nc(NCc3ccccc3)c3ccccc3n2)cc1	PGE2 EP2 inh 95.5 (no result: HMGR II inh)
O=C(CCCCn1c(=O)c2ccccc2n(CC(=O)Nc2ccc(F)cc2)c1=O)NCc1ccco1	m-calpain inh 64
COc1ccc(C(=O)NC2CCN(CC(=O)Nc3cccc(C)c3)CC2)cc1OC	HMGR II inh 10.9
O=C(O)c1c(-c2nccc3ccccc23)[nH]c(-c2ccccc2)c1S(=O)(=O)O	PGE2 EP2 inh 74.7 (no result: HMGR II inh, m-calpain inh, Furin inh)
Cc1ccc(O)c(CN(CCCn2ccnc2)Cc2ccccc2Cl)c1	none (no result: HMGR II inh, m-calpain inh, Furin inh)
CCOC(=O)c1ccc(N2C(=O)C=CC2=O)cc1	PGE2 EP2 inh 110.8
Cc1cc(C)c(NC(=O)/C(=C/c2ccccc2)c2ccccc2)c(C)c1	EP2 mod 61.9
O=[N+]([O-])c1cc(C(F)(F)F)ccc1NC1CCN(Cc2ccccc2)CC1	EP2 mod 61 (no result: HMGR II inh)
CCc1nn(CC(=O)N2CCC(C)CC2)c(=O)c2cc3oc(C)cc3n12	none (no result: HMGR II inh, m-calpain inh, Furin inh)
O=C(c1ccncc1)N(Cc1nc2ccccc2c(=O)[nH]1)Cc1cccs1	none (no result: HMGR II inh, m-calpain inh, Furin inh)
O=C(Nc1ccc(OCC(F)(F)C(F)F)c(C(F)(F)F)c1)c1ccccc1	PGE2 EP2 inh 45 (no result: HMGR II inh, m-calpain inh, EP2 mod)
O=C(CC(=O)NN=C1CCCCCC1)NCc1cccnc1	HMGR II inh 14.7
COc1ccc(C(C)=O)c2c(O)cccc12	m-calpain inh 68
O=C(O)c1cccnc1SCC(=O)C12CC3CC(CC(C3)C1)C2	none (no result: HMGR II inh)
COc1cc(C(=O)NCCc2c[nH]c3ccccc23)ccc1OCc1c(C)noc1C	PGE2 EP2 inh 88.4
C[C@@H]1CC=C[C@H]2[C@H]1C(=O)N(Cc1ccccc1)[C@H]2c1ccc(C(F)(F)F)cc1	EP2 mod 61 (no result: HMGR II inh)
CC(=O)Nc1ccc2nc(NC(=O)COc3ccc(C)c(C)c3)sc2c1	none (no result: HMGR II inh, m-calpain inh, Furin inh)
NC(=O)C1CCN(C(=O)c2cc(-c3ccccc3Cl)on2)CC1	none (no result: HMGR II inh, m-calpain inh, Furin inh)
Fc1cccc(F)c1C(Nc1nncs1)Nc1nncs1	PGE2 EP2 inh 46 (no result: HMGR II inh, m-calpain inh, Furin inh)
CCN1/C(=C/C(C)=C/c2sc3ccccc3[n+]2CC)Sc2ccccc21	PGE2 EP2 inh active
CCCc1[nH]nc2c1C(CCC)C(C#N)=C(N)O2 (stereo not drawn)	HMGR II inh 11.0
CCN1CCCc2cc(CN(CCN3CCOCC3)C(=S)Nc3ccccc3C)ccc21	HMGR II inh 10
CC(=O)NNc1ncnc2c1cnn2-c1ccc(C)c(Cl)c1	HMGR II inh 12
Cc1ccnn1CCC(=O)N[C@H](Cn1nc(-c2ccc(F)c(F)c2)ccc1=O)C(C)C	none (no result: PGE2 EP2 inh, HMGR II inh, m-calpain inh, Furin inh)
Cn1c(NC(=O)/C=C\c2ccccc2)cc(=O)n(C)c1=O	m-calpain inh 63.8
COCCCNC(=O)c1c(NC(=O)c2ccccc2C)sc2c1CCCC2	PGE2 EP2 inh 45.3 (no result: HMGR II inh, m-calpain inh, Furin inh)
CCC(=O)Nc1ccc(NC(=O)c2cccs2)cc1	none (no result: HMGR II inh, m-calpain inh, Furin inh)
COc1cccc(CN(CC2CCCO2)C(=O)c2cc3ccccc3oc2=O)c1OC (stereo not drawn)	none (no result: HMGR II inh, m-calpain inh, Furin inh)
COc1ccc(-c2cc(C(F)(F)F)nc(SCCC(=O)Nc3ccc(OC)c(OC)c3)n2)cc1	none (no result: HMGR II inh, m-calpain inh, Furin inh)
CCCc1[nH]nc2c1C(c1ccncc1)C(C#N)=C(N)O2 (stereo not drawn)	none
O=C(/C=C/c1ccccc1)N(Cc1nc2ccccc2c(=O)[nH]1)Cc1cccs1	EP2 mod 63 (no result: HMGR II inh, m-calpain inh, Furin inh)
Cc1[nH]n(-c2ccc(C(=O)O)cc2)c(=O)c1CCO	m-calpain inh 58
NC(N)=NC(N)=Nc1cccc2ccccc12	none (no result: HMGR II inh)
c1ccc(-c2cn(-c3ccccc3)c3ncnc(N4CCCCC4)c23)cc1	m-calpain inh 53
CCOC(=O)CN1N=C(/C=C/c2ccc(C(C)C)cc2)CCC1=O	m-calpain inh 54.7
COc1ccc(OC)c(-c2csc(N(C)C(=O)c3cc(OC)c(OC)c(OC)c3)n2)c1	none (no result: HMGR II inh, m-calpain inh, Furin inh)
O=C(O)CNC(=O)c1ccc(Sc2ccccc2)c([N+](=O)[O-])c1	none
Cc1cccc2nc(CNc3nc4ccccc4s3)cn12	none (no result: HMGR II inh, m-calpain inh, Furin inh)
O=C(COc1ccc(Cl)cc1)N(Cc1ccccc1)c1ccccn1	none
CCN(CC)c1nc2c(c(=O)[nH]c(=O)n2C)n1Cc1cccc2ccccc12	none (no result: HMGR II inh, m-calpain inh, Furin inh)
COC(=O)[C@]1(C)CCC[C@]2(C)c3ccc(C(C)C)cc3C(=O)CC12 (stereo partly drawn)	none (no result: HMGR II inh, m-calpain inh, Furin inh)
Clc1cccc(Cl)c1C(Nc1nncs1)Nc1nncs1	PGE2 EP2 inh 52 (no result: HMGR II inh, m-calpain inh, Furin inh)
CCOc1cccc(C2C(C(=O)c3ccco3)=C(O)C(=O)N2CCOC)c1 (stereo not drawn)	none (no result: HMGR II inh, m-calpain inh, Furin inh)
O=C(Nc1ccccc1C(=O)O)c1cccc(NC(=O)c2ccc(Br)o2)c1	m-calpain inh 51
COc1ccc(-n2c(C)c3c(C)nnc(C)c3c2C)c(OC)c1	none (no result: HMGR II inh, m-calpain inh, Furin inh)
CNC[C@@H](SC)c1ccc(O)c(O)c1	none (no result: HMGR II inh, m-calpain inh, Furin inh)
O=C(CSc1ccccn1)C12CC3CC(CC(C3)C1)C2	m-calpain inh 51
CCc1nn2c(C)cc(C)nc2c1-c1ccc(F)cc1	none (no result: HMGR II inh, m-calpain inh, Furin inh)
O=C(c1ccc(F)cc1)[C@H]1CCCN(C(=O)c2cc(C3CC3)[nH]n2)C1	none (no result: HMGR II inh, m-calpain inh, Furin inh)
Cc1nc(N2CCN(Cc3ccccc3)CC2)nc2c1C(=O)CC(C)C2 (stereo not drawn)	m-calpain inh 68.4
CC(C)C(=O)NCCc1nc(-c2ccccc2Cl)no1	none (no result: HMGR II inh, m-calpain inh, EP2 mod, Furin inh)
Fc1cnc(N2CCOCC2)nc1Nc1ccccc1Cl	none (no result: HMGR II inh, m-calpain inh, Furin inh)
COc1ccc(-c2oc3ncnc(NCCCN4CCOCC4)c3c2-c2ccc(OC)cc2)cc1	EP2 mod 61
COc1cccc(/C=C/C(=O)c2cccc([N+](=O)[O-])c2)c1	none
Cc1ccc2cc(CN(Cc3ccccc3)Cc3nnnn3CC3CCCO3)c(=O)[nH]c2c1C (stereo not drawn)	none (no result: HMGR II inh, m-calpain inh, Furin inh)
CS(=O)(=O)c1sc2nc(-c3cccs3)cc(-c3ccccc3)c2c1N	PGE2 EP2 inh 49
O=C(Cc1c(F)cccc1Cl)Nc1nncs1	none (no result: HMGR II inh, m-calpain inh, Furin inh)
CCN(CC)c1ccc(/C=c2/sc3nnc(-c4ccccc4C)n3c2=O)cc1	PGE2 EP2 inh 48
